Shown is part of a subset that was picked to be rich in hits.
Pf Dd2 growth: qHTS Primary assay for Inhibitors of Plasmodium falciparum Dd2 growth in vitro; P. falciparum Dd2 growth, SYBR Green, 72 h; Potency, µM (titrated, usually from 28.9 µM), without a hit: top-dose activity, negative = inhibition, hits mostly inhibitors; 120,000 tested, 4.3% active; AID 1347417, 2020; active = well fitted inhibition curve with a large enough effect;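 also: plate controls were DMSO vehicle for no effect and reference drug for full effect; nearly all actives have a fitted effect of over 65% in size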
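Infected erythrocytes (Dd2, 0.3% parasitemia, 2.5% hematocrit final) are added to compound in RPMI-1640/Albumax II medium, grown 72 h at 37C in low oxygen, then lysed with saponin/Triton-X containing SYBR Green and read by fluorescence.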
* = called active by the depositor; i = inactive; [ ] = remark or other dose. Potency is read from the fitted curve at half-maximal effect.

SMILES	Pf Dd2 growth
Cc1ccc(C)c(N2CCN(C(=O)c3cnn(C(C)(C)C)c3C3CCN(C(=O)OC(C)(C)C)CC3)CC2)c1	8.91µM*
O=C(NCc1cccnc1)c1nc(-c2cccc(C(F)(F)F)c2)c2ccccn12	7.94µM*
O=C1CCN(S(=O)(=O)c2ccccc2)CCCN(C(=O)COc2ccccc2)CCN1	5.7%
COCc1nncn1C1CCN(S(=O)(=O)c2ccc(C(F)(F)F)cc2)CC1	-0.6%
CC(C)c1noc([C@@H]2C[C@H]3C(=O)NCCCCCCN(C(=O)c4ccco4)[C@H]3C2)n1	-8.0%
CCOc1cccc(CC(=O)N2CCc3c([nH]c4ccccc34)C2c2ccc(Cl)cc2)c1OCC (centres undefined)	5.01µM*
Cc1ccccc1Nc1c(-c2cccc(Cl)c2)nc2ncccn12	-2.9%
COCc1cc(N2CCN(C)C3(CCC(=O)N(C)CC3)C2)ncn1 (centres undefined)	-4.1%
CCOc1ccc(C(=O)Nc2ccc(NC(=O)c3ccccc3)cc2)cc1Br	56.0%
COc1cccc(-c2noc(CC3CCN(C(=O)c4cc(OC)c(OC)c(OC)c4)CC3)n2)c1	-5.6%
CC(=O)N1CC2(CCCN(Cc3ccc(Cl)cc3)C2)Cc2ccccc21 (centres undefined)	-14.1%
COCC(=O)N[C@@H]1CN(Cc2ccc(C)cn2)C[C@H]1CO	i
CCSc1nc2ccccc2c(OCc2cc(C(=O)OC)ccc2OC)c1C(=O)OC	-9.2%
Cc1oc(-c2ccc(Cl)cc2)nc1CN1CCCC(C(=O)NCc2ccc(Cl)cc2)C1 (centres undefined)	i
CCC1CCCCN1CCNC(=O)CCc1cc2ccccc2[nH]c1=O (centres undefined)	i
O=C(c1ccc(Oc2ccccc2)cc1)N1CCC2OCCN(c3ccccc3)C(=O)C2C1 (centres undefined)	-7.2%
COc1ccc2c(c1)CCc1sc(NC(=O)c3cccc(Br)c3)nc1-2	-16.3%
COc1ccc([C@@H](NC(=O)c2ccc3nccn3c2)C2CC(O)C2)cn1 (some centres undefined)	-9.4%
CC(C)c1cc(C(=O)N2C[C@@H](C)[C@](O)(C3CC3)C2)nc2ncnn12	-4.5%
O=C(CN1CC2CC(C1)[C@H]1CCCC(=O)N1C2)NCc1cc(F)cc(F)c1 (some centres undefined)	-13.5%
Cc1ccc(C(=O)NC2(C(F)(F)F)N=C(c3ccccc3)N(Cc3ccccc3)C2=O)cc1 (centres undefined)	i
O=C(NC1CCN(Cc2ccccc2)CC1)c1ccc(Cn2c(=O)c3ccccc3n(Cc3ccc(F)cc3)c2=O)cc1	10µM*
CCC(=O)N(C1CCOCC1)C1CCN(S(=O)(=O)c2ccccc2CC)CC1	i
CCOC(=O)C1=C(C)N=C2SCCC(=O)N2C1c1ccc(OCc2ccccc2)cc1 (centres undefined)	61.0%
N[C@@H](Cc1cnc[nH]1)C(=O)N1CCC(c2nccn2Cc2ccccn2)CC1	-2.8%
SMILES	Pf Dd2 growth
CCC(=O)N1CCc2cc(Br)cc(S(=O)(=O)NCCc3ccccc3Cl)c21	-21.7%
O=C(Nc1cc(F)ccc1F)C1CN(S(=O)(=O)c2cccnc2)CC12CCCCC2 (centres undefined)	-20.2%
COc1ccc(-c2noc(CC3CCN(C(=O)c4cc(F)cc(F)c4)CC3)n2)cc1	-25.7%
COc1ccc(C(=O)N[C@@H]2CCC[C@@H]2C(=O)NCc2cccnc2)cn1	6.4%
COC(=O)[C@@H]1Cc2ncn(C)c2CN1S(=O)(=O)c1cccc(C(F)(F)F)c1	6.5%[44.1 µM]
Cc1ccc(-n2ncc(C(=O)N3CCN(Cc4ccccc4)CC3)c2C2CCN(C(=O)OC(C)(C)C)CC2)c(C)c1	8.91µM*
COc1ccc(N2C(=O)CSC23CCN(C(=O)C2CCCC2)CC3)cc1	-21.4%
CCc1ccc(NC(=O)c2cc3c(=O)n(Cc4cccs4)ccc3nc2C)cc1	12.6µM*
CC(C)c1cc(C(=O)N2CC[C@@](O)(C3CCOCC3)[C@H](C)C2)no1	-1.2%
COC1CCN(S(=O)(=O)N2C[C@H](c3ccc(C)o3)[C@@H](N)C2)CC1	11.2µM*
Cc1cc(C)n(Cc2cccc(C(=O)N3CCCC(c4ncc[nH]4)C3)c2)n1 (centres undefined)	0.1%
O=C(c1ccco1)N(Cc1cccnc1)c1nc2c(F)cccc2s1	i
O=C(O)C1=NOC2CN(C(=O)Cc3ccccc3)CC12 (centres undefined)	35.6%[44.1 µM]
CCn1cnnc1CC1CCN(C(=O)c2ccc(OC)cc2OC)C1 (centres undefined)	-17.9%
O=C(c1ccc(F)cc1)N1CCC2(CC1)OCC(C(=O)N1CCOCC1)N2C(=O)c1cccc(F)c1 (centres undefined)	-3.6%
Brc1ccc(-c2ccc(CNCCSc3nnnn3-c3ccccc3)o2)cc1	-14.8%
COc1ccc(NC(=O)/C=C\C(=O)N(c2ccc(C(C)C)cc2)C(C(=O)NCc2ccco2)c2ccc(C)cc2)cc1 (centres undefined)	10µM*
N#Cc1ccc(C(=O)N2CCCCC2c2nc(CCOCC3CCOCC3)no2)cc1 (centres undefined)	i
C[S+](=O)([O-])Nc1cccc(Nc2cnc3ccc(-c4cccc(CO)c4)nn23)c1	-2.4%[44.1 µM]
O=C(c1ccoc1)N1CC(F)(F)C[C@H]1c1nc(-c2ncccn2)no1	5.3%
COCC(=O)NCC1c2cc(OC)c(OC)cc2CCN1C(=O)Nc1cccc(F)c1 (centres undefined)	i

Compound activity: PubChem, National Center for Advancing Translational Sciences (NCATS)
